Rows were chosen to be rich in hits. Some 3.5% of all compounds tested hit in one or more screens of this group.
MITF inh = human MITF inhibition, primary screen. O75030. AlphaScreen MITF homodimerization, bead proximity signal. inhibition, % at 2.6 µM. 0.91% of 650,000 active. AID 1259374; in the data active = inhibition above about 50%
Target sequence (O75030 whole entry, looked up): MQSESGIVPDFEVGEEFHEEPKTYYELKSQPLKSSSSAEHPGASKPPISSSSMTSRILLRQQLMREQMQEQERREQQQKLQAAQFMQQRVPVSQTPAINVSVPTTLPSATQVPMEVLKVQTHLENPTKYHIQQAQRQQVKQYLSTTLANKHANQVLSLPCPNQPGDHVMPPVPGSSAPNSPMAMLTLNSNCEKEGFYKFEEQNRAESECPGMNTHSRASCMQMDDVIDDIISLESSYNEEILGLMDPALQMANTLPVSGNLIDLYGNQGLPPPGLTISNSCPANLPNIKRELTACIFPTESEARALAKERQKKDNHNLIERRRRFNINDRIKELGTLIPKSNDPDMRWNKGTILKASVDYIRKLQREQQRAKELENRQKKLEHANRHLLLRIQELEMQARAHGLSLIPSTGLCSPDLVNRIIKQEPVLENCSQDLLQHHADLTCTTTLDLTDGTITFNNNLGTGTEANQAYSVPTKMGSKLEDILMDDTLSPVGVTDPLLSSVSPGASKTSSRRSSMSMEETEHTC
FBW7 act = human FBW7 E3 ligase activation, primary screen; Q969H0; 0.13% of 650,000 active; AID 1259310; normalized activity (activation), % at 26.1 µM; AlphaScreen FBW7–phospho-cyclin E peptide binding, activator screen; in the data active = normalized activity above about 1.9%;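 also: purified mutant Fbw7 with reduced substrate affinity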
TEAD-YAP block = TEAD-YAP interaction inhibition; HEK-TIYL cells, TEAD-Gal4/YAP UAS-luciferase luminescence; inhibition, % at 9.12 µM; 1.4% of 640,000 active; AID 1259422; in the data active = inhibition above about 32%
GPR151 activ = human GPR151 activation | Q8TDV0 | PathHunter beta-arrestin GPR151 cells, luminescence | activation, % at 11.2 µM | 1% of 650,000 active | AID 1508602; in the data active = activation above about 4.9%
Each line names hits and unclear results; the compound was inactive in the other large screens.

O=C(Nc1ccccc1)c1cnc(NC2CCN(Cc3ccccc3)CC2)s1	none
CC(=O)c1ccc(/C=C/c2nc3ccccc3n2C)o1	TEAD-YAP block 53
CCCCOc1ccccc1/C=C1/SC(N2CCOCC2)=NC1=O	TEAD-YAP block 41.3
O=S(=O)(NC1CCCC1)c1cccc(-c2nnc(-c3ccccc3)o2)c1	TEAD-YAP block 32.6
O=C(Cc1nc2scc(-c3ccccc3)c2c(=O)[nH]1)N1CCCC1	none
Cc1c(C(=O)N2CCC(C(=O)O)CC2)oc2cc3sc(N(C)C)nc3cc12	none
COC(CNC(=O)c1ccc2c(c1)N=C(C)c1cc(Cl)ccc1S2)OC	TEAD-YAP block 38
c1ccc2[nH]c(CNc3nc(Nc4ccncn4)nc4c3ncn4-c3ccsc3)nc2c1	TEAD-YAP block 82
CCCCOc1ccc(C(=O)Nc2nc(-c3ccc(C(C)C)cc3)cs2)cc1	none
COc1cc2c(cc1OC)C(Nc1ccc(Br)cc1)=NC(C)(C)C2	none
CN1Cc2cccc(Nc3cc(Nc4cccc5c4C(=O)N(C)C5)c(C(F)(F)F)cn3)c2C1=O	none
CC(C)(C)Nc1ncnc2c1cnn2-c1ccccc1	TEAD-YAP block 45
O=C(CN1CCN(CC(=O)c2ccc(O)c(O)c2)CC1)Nc1ccccc1Cl	MITF inh 89
O=C(Nc1ccccc1)c1ccc2nc(-c3cccs3)sc2c1	none
c1ccc(Nc2nc(Nc3ccc(N4CCOCC4)cc3)c3[nH]cnc3n2)nc1	none
CC(=O)N1CCc2c(sc(NC(=O)Cc3cccc4ccccc34)c2C#N)C1	TEAD-YAP block 54
CCOC(=O)c1ccc(N2NC(=O)/C(=C/c3ccc([N+](=O)[O-])o3)C2=O)cc1	MITF inh 65.5
CCOc1ccc(C2C(C#N)=C(N)N(c3ccc(OC)cc3)C3=C2C(=O)CC(C)(C)C3)cc1 (stereo unspecified)	TEAD-YAP block 46.6
Cc1sc2nc(SCC(=O)Nc3ccccc3N3CCOCC3)nc(N)c2c1C	TEAD-YAP block 43.1
Cc1ccccc1Nc1ncnc2ccccc12	none
Cc1cc(S(=O)(=O)N2CCCCCC2)ccc1-n1cnnn1	none
COc1c(Cl)cc(Cl)cc1C(=O)Nc1nc(-c2ccc(-c3ccccc3)cc2)cs1	none
Cc1ccnc(NC(c2cccnc2)c2ccc3cccnc3c2O)c1 (stereo unspecified)	MITF inh 66
CCOc1ccccc1C1CC(=O)NC2=C1C(=O)CCC2 (stereo unspecified)	TEAD-YAP block 40.5
Cc1c(C(=O)OCC2CCCO2)[nH]c2c1C(=O)CC(c1ccco1)C2 (stereo unspecified)	TEAD-YAP block 52
CC1CCc2c(sc(N3C(=O)c4ccc(Oc5ccccc5)cc4C3=O)c2C#N)C1 (stereo unspecified)	none
O=C(N=C1N=C2C=CC=CN2Cc2ccccc21)C(c1ccccc1)c1ccccc1	none
COc1ccc2nc(NC(=O)c3ccc(S(=O)(=O)N4CCOCC4)cc3)sc2c1	none
O=C(Nc1ccccc1-c1nc2ccccc2[nH]1)C1CC1	TEAD-YAP block 38.2
N#C/C(=C\c1ccc(N2CCOCC2)cc1)c1nc2ccccc2s1	TEAD-YAP block 39
CCN1/C(=C/C(C)=C/c2sc3ccccc3[n+]2CCO)Sc2ccccc21	TEAD-YAP block 39.4
N#Cc1cccc(S(=O)(=O)Nc2ccccc2F)c1	none
Nc1ccc2oc(-c3cccc4c(Br)cccc34)nc2c1	TEAD-YAP block 64.7
O=C(O)c1c[nH]c2ccc(S(=O)(=O)N3CCCc4ccccc43)cc2c1=O	TEAD-YAP block 48.5
COc1cc(OC)c(NS(=O)(=O)c2cc3c(cc2C)N(C)CCO3)cc1Cl	none
Cc1cccc2sc(NC(=O)CSc3nnnn3-c3ccccc3)nc12	FBW7 act 2.0
COc1cc(/C=C/C(=O)NNC(=O)CC23CC4CC(CC(C4)C2)C3)cc(Cl)c1OC	none
CNC(=O)c1c(NC(=O)c2ccc3ccccc3c2)sc(C)c1C	none
N#CCOc1ccccc1/C=N/n1nnnc1N	FBW7 act 1.9
Cc1nnc(SCC(=O)N2c3cc(C)c(C)cc3-c3c(ssc3=S)C2(C)C)s1	none
CCOc1cc(-c2nc3cnccn3c2NCCOC)ccc1O	FBW7 act 6.3
O=C(Cc1c(F)cccc1Cl)N1CCC(c2cccnc2)CC1	none
Cc1cc(C(=O)COC(=O)c2n[nH]c3ccccc23)c(C)n1Cc1cccs1	TEAD-YAP block 74
Cc1ccc(C(=O)c2sc3nc4c(cc3c2N)C(=O)CCC4)cc1	TEAD-YAP block 47
Cc1ccc(OCCCN2CCCC2)c([N+](=O)[O-])c1	none
COc1ccc(-n2cc(-c3ccccc3)[n+]3c2SCC3)cc1	TEAD-YAP block 59
CCOC(=O)C1(CCCc2ccccc2)CCN(C(=O)CCn2cnnn2)CC1	none
COc1cc(S(=O)(=O)Nc2cccc3cn[nH]c23)ccc1F	TEAD-YAP block 52.4
CC(=O)c1ccc(NC(=O)N2CCN(Cc3nc4ccccc4[nH]3)CC2)cc1	none
COc1cc([N+](=O)[O-])cc2c1NC(c1ccc(C(=O)O)cc1)C1CC=CC21 (stereo unspecified)	MITF inh 75.2
Cn1c(/C=C/c2ccccc2)nc2ccccc21	TEAD-YAP block 93
Cc1c(C(=O)OCCOC(C)C)[nH]c2c1C(=O)CC(c1cccs1)C2 (stereo unspecified)	TEAD-YAP block 51
O=C(/C=C/c1ccccc1)Nc1ccc(F)c(F)c1	none
COc1cc(COc2ccc3c(C)cc(=O)oc3c2)cc(OC)c1OC	TEAD-YAP block 56
CCOc1cc2c(c([N+](=O)[O-])c1)NC(C(C)C)C1CC=CC21 (stereo unspecified)	none
COc1ccc(OC)c(CN2CCSCC2)c1	none
O=C(Cc1n[nH]c(=O)c2ccccc12)OCC(=O)c1ccc2c(c1)OCCO2	TEAD-YAP block 50
OCCNc1cc(NCCN2CCOCC2)ncn1	none
Cn1c(Nc2nc(Nc3ccc4c(c3)OCO4)c3[nH]cnc3n2)nc2ccccc21	FBW7 act 14
NS(=O)(=O)c1ccc(NC(=S)N2CCN(CCc3ccccc3)CC2)cc1	none
C=CCOC(=O)c1[nH]c2c(c1C)C(=O)CC(c1cc(OC)c(OC)c(OC)c1)C2 (stereo unspecified)	TEAD-YAP block 43
Cc1ccc(-c2nc3ccc(Br)cc3c(C(=O)OCC(=O)c3cccc([N+](=O)[O-])c3)c2C)cc1	none
CCOc1ccc2ccccc2c1C1NC(=O)NC(C)=C1[N+](=O)[O-] (stereo unspecified)	none
COc1ccc(S(=O)(=O)N2CCC(CO)(Cc3cccc(F)c3)CC2)cc1	none
CC(=O)NC(=S)NNC(=O)c1ccccc1[N+](=O)[O-]	none
Clc1ccc(CNc2ncnc3sccc23)cc1	TEAD-YAP block 52

Bioassay records deposited in PubChem BioAssay by The Scripps Research Institute Molecular Screening Center.
